# Results with a measured potency or affinity are listed apart. Inconclusive results are not listed. The source made the active and inactive calls.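 Rule for the calls: active = a valid curve of falling signal whose half-effect concentration is at most ten times the top tested dose; inconclusive = flat curve at 30 to 70% inhibition, or poor fit; inactive = signal rise, flat within 30%, or potency beyond limit.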
# Target: Scavenger receptor class B member 1 (Mus musculus) (UniProt Q61009)
# Experiment: inhibitors of SR-BI mediated HDL lipid uptake, dose response, ldlA[mSR-BI] cells, fluorescence, cherry pick (AID 493194);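 note: CHO cells lacking LDL receptor and overexpressing mouse SR-BI; cellular uptake of fluorescently labeled HDL measured as cell fluorescence; 0% = median of neutral control wells and -100% = median of positive control wells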
# Details: CHO ldlA[mSR-BI] DiI-HDL uptake fluorescence, 3 h; series mostly up to 35 µM; activity change, negative = inhibition: at the top concentration
# Scavenger receptor class B member 1 (Mus musculus), sequence (Q61009 whole entry, looked up): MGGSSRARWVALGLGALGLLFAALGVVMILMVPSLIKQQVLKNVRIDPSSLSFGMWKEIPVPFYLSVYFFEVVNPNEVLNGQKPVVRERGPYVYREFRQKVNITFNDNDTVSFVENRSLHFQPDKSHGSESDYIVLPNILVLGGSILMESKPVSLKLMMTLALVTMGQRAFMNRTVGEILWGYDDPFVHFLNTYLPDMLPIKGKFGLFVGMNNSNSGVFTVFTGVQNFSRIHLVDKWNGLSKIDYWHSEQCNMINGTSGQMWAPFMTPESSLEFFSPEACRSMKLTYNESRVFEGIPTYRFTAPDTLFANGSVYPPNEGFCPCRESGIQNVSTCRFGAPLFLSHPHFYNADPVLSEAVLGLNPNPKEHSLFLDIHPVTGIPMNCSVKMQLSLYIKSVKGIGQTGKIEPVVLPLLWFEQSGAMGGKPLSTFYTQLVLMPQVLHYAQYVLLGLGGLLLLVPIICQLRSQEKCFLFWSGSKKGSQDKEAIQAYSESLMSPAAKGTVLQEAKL
row,SMILES,"activity change, negative = inhibition"
1,Cc1cccc(NC(=O)N2C3CCCC2CC(NC(=O)C(C)(C)C)C3)c1 (stereo not drawn),44.3% (inactive)
2,O=C(Nc1ncc(Cc2cccc(C(F)(F)F)c2)s1)c1ccc(-c2cccc([N+](=O)[O-])c2)o1,-9.44% (inactive)
3,Cc1c(Nc2nc3ccccc3nc2N2CCN(c3ccccc3)CC2)c(=O)n(-c2ccccc2)n1C,-22% (inactive)
4,COCCCN(C(=O)c1ccco1)c1nc(-c2ccc(OC)cc2)cs1,-38.4% (inactive)
5,COc1ccc2sc(-c3ccc(N(C)C)cc3)c(C#Cc3cncn3C)c2c1,10.8% (inactive)
6,Cc1cc(C)cc(NC(=O)c2ccc3c(c2)CCN3S(C)(=O)=O)c1,-12.6% (inactive)
7,O=C(OCc1ccccc1)N1CCC2CC1c1cc(-c3ccc(F)cc3)ccc12 (stereo not drawn),0.578% (inactive)
8,COc1ccc(OCCSc2nnc(-c3cccnc3)n2N)cc1,-6.66% (inactive)
9,CCOC(=O)N1CCN(CC(O)COC2CC(C)CCC2C(C)C)CC1 (stereo not drawn),-13.3% (inactive)
10,COC(=O)[C@@]1(Cc2ccc(F)cc2)[C@H]2c3cc(C(=O)N4CCCC4)n(CCCNc4ncc(C(F)(F)F)cc4Cl)c3C[C@H]2CN1C(=O)c1ccccc1,22.1% (inactive)
11,CC(C)CN(C(=O)COC(=O)C12CC3CC(CC(O)(C3)C1)C2)C1CCS(=O)(=O)C1 (stereo not drawn),111% (inactive)
12,CC(C)(C)OC(=O)N1CSC[C@H]1C(=O)NC[C@H](CC(=O)O)c1ccc(Cl)cc1,-4.86% (inactive)
13,CCC(=O)Nc1ccc(Cl)c(NC(=O)c2cccc(OC)c2)c1,0.316% (inactive)
14,CC1Cc2ccccc2N1C(=O)Cn1nnc(-c2ccccc2NC(=O)C2CCC2)n1 (stereo not drawn),-10.8% (inactive)
15,O=C(Nc1ccc(-c2csc(Nc3cccc(C(F)(F)F)c3)n2)cc1)c1cccc(C(F)(F)F)c1,5.91% (inactive)
16,O=C(Nc1ccccc1)C1=C(O)CC(c2ccoc2)CC1=Nc1ccccc1 (stereo not drawn),-26.7% (inactive)
17,CC1CCCCC1NC(=O)c1nn(C)c2c1CS(=O)(=O)c1ccccc1-2 (stereo not drawn),-33.5% (inactive)
18,CCOC(=O)Nc1cccc(NC(=O)c2cc(OC)cc(OC)c2)c1,-50.1% (inactive)
19,COc1ccc(N2C(=O)C3C(C2=O)C3(c2ccccc2)c2ccccc2)cc1 (stereo not drawn),26.6% (inactive)

row,SMILES,"activity change, negative = inhibition"
1,CCOc1cc2c3c(c1)C1(C(=O)N3C(C)(C)CC2C)C(C#N)=C(N)N2C(=C1C#N)Nc1ccccc12 (stereo not drawn),4.74% (inactive)
2,O=C(CN1CCOCC1)Nc1nc(-c2ccc3c(c2)CCN3S(=O)(=O)c2ccccc2)cs1,118% (inactive)
3,O=C(Nc1ccn(Cc2c(F)c(F)c(F)c(F)c2F)n1)c1ccc(COc2ccccc2Cl)cc1,57.4% (inactive)
4,CCn1c(C)c(C)c2cc(C(=O)Nc3cccc(Cl)c3)ccc21,-55.2% (inactive)
5,COc1ccc(COC(=O)c2ccc(Br)c(S(=O)(=O)N3CCOCC3)c2)cc1F,-34.5% (inactive)
6,O=C(Nc1nc(-c2ccccn2)cs1)c1ccc(-c2ccccc2F)o1,10.7% (inactive)
7,COc1cccc(-c2csc(N3CCN(C(=S)Nc4cccc(C)c4)CC3)n2)c1,-23.2% (inactive)
8,Cc1ccc(-c2nn(-c3ccccc3)cc2/C=C/C(=O)OCC(=O)NC2CC2)o1,-29.3% (inactive)
9,Clc1ccc(Cn2nnc(-c3ccc(N4CCOCC4)cc3)n2)cc1,28.1% (inactive)
10,CCNc1nc(Cl)nc(-c2cn(-c3ccccc3)c3ccccc23)n1,-14.1% (inactive)
11,Cc1c(C(=O)N2CC3(CC(c4cccc(NC(=O)CC(c5ccccc5)c5ccccc5)c4)=NO3)C[C@@H]2C(N)=O)cc([N+](=O)[O-])cc1[N+](=O)[O-] (stereo partly drawn),59.2% (inactive)
12,COC(=O)c1cc2c(ccn2-c2ccc(F)cc2)n1Cc1ccc(C#N)cc1,-6.08% (inactive)
13,COc1ccc(OC[C@@H](O)CNC(=O)c2cccc3c2C(=O)c2ccc(-c4ccc(F)cc4OCc4ccccc4)cc2S3(=O)=O)cc1,-1.68% (inactive)
14,COc1ccccc1CNC(=O)C1CCN(C(=O)c2sccc2-n2cccc2)CC1,-31.5% (inactive)
15,Cc1ccc(C(=O)COc2cc(O)c3c(=O)cc(-c4ccccc4)oc3c2)cc1,5.32% (inactive)
16,CCCOc1ccc(C(=O)Nc2ccc(S(=O)(=O)N3C[C@@H]4C[C@@H](C3)c3cccc(=O)n3C4)cc2)cc1,-3.84% (inactive)
17,Cc1nc(NCc2cccnc2)c2c3c(sc2n1)CC(C)CC3 (stereo not drawn),-4.92% (inactive)
18,O=C(NC1CC1)c1ccc(CN(c2ccccc2)S(=O)(=O)c2ccccc2)cc1,-29.2% (inactive)
19,CC(=O)Nc1cc(NC(C)=O)cc(C(=O)OCC(=O)N(c2ccccc2)C2CCS(=O)(=O)C2)c1 (stereo not drawn),29% (inactive)

# — PubChem BioAssay AID493194 (Broad Institute, 2011)
